Hit rate of the full screen: of about 340,000 compounds, about 2,500 (0.74%) were called active. The entries come from a sample that favours actives as a whole. A number with no mark means an inactive call.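 The calls were made as follows: active = inhibition above about 55% (limit read from the data); inactive = the rest.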
assay: blockers of Gli reporter signaling – luciferase luminescence, Sufu-KO-LIGHT cells, uHTS, primary screen (AID 588413); details: Sufu-KO-LIGHT fibroblasts, at 5 µM, stronger effect = higher value;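 also: 0% = DMSO-treated cells and 100% = wells with medium but no cells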

In the case of `CC1=CC(=Cc2sc3ccccc3[n+]2C)C=C(C)O1`, the inhibition is reported as 80.9% (active).
For `CCCCCCCCCCCCn1ccc(=N)cc1`, the inhibition was 87.5% (active).
With `CCOc1cccc(=NC2CCCCC2)c2c(C)[nH]c(C)c12` the inhibition was 79% (active).
With `CCC(C)(O)C(=O)OC1C(=O)OC2CC3C(C)=CC(=O)C(O)C3(C)C3C4(O)OCC23C1C(C)C4O` (stereo not given) the inhibition was 82% (active).
In the case of `CCOc1ccc(-c2cc(C)[n+](CCN(CC)CC)c(-c3ccc(OCC)cc3)c2)cc1`, the inhibition is reported as 77.8% (active).
For `CC(=O)OC1C2(CC3N4C(=O)C5(CO)SSC4(CC31O)C(=O)N5C)OC(C)C(C)(C)C2=O` (stereo not given), the inhibition was 85.7% (active).

Compared with `O=C(O)CCn1cc(C=C2C(=O)NC(=S)NC2=O)c(-c2cccc(Br)c2)n1`, `Cc1ccnc(-n2c(C)cc(/C=C3\C(=O)NC(=S)N(C)C3=O)c2C)c1` is higher in inhibition: -2.59% for the first, 7.71% for the second.

First: CC(C)CN1CCN(Cc2ccccc2C(F)(F)F)CC1CCO (stereo not given)
Second: COC(=O)C1=C(c2cc3ccccc3s2)C[C@@H]2CC[C@H]1N2C(=O)NC(C)C
The inhibition of the first is higher: 20.7% for the first, 9.18% for the second.

Compared with `Cc1cc(C)c2c(c1)NP(=S)(c1ccccc1)N2` (stereo not given), `Cc1ccccc1NC(=O)COC(=O)c1cc(C)n(C2CC2)c1C` is higher in inhibition: -6.68% for the first, 0.92% for the second.

Compared with `CNC(=O)Nc1ccc(C(O)(C(=O)OC)C(F)(F)F)cc1` (stereo not given), `C=CCN(CC=C)C(=O)Nc1ccc(OCC)cc1` is lower in inhibition: 11.8% for the first, -12.4% for the second.

Compared with `O=C1C2(Cl)C3(Cl)C4(Cl)C(Cl)(Cl)C5(Cl)C3(Cl)C1(Cl)C5(Cl)C24Cl` (stereo not given), `O=C1NC(=O)C(CCc2ccccn2)(Cc2cccc(Cl)c2Cl)C(=O)N1c1ccc(Br)cc1` (stereo not given) is higher in inhibition: -3.44% for the first, 0.16% for the second.

Compared with `COc1cc(-n2c(=S)[nH]c3ccc(C)cc3c2=O)c(Cl)cc1Cl`, `CC[C@H]1CC2CN3CCc4c([nH]c5ccccc45)C(C(=O)OC)(C2)C13` (stereo not given in full) is higher in inhibition: -14.6% for the first, 8.02% for the second.

First: CCN(CC)CCOC(=O)c1cc2cc(COC)ccc2o1
Second: CCOP(=O)(OCC)C(NC(=O)c1ccc(OC)cc1)C(Cl)(Cl)Cl (stereo not given)
The inhibition of the first is higher: 0.39% for the first, -2.69% for the second.

Compared with `CC(C)Nc1nc(Cl)nc(NC(C)C)n1`, `CCOP(=O)(OCC)C(NC(=O)c1ccc(C)cc1)C(Cl)(Cl)Cl` (stereo not given) is higher in inhibition: 1.26% for the first, 2.77% for the second.

Going from `O=C(C1CC(=O)N(C2CCCC2)C1)N1CCC2(CC1)OCCO2` (stereo not given) to `O=C1/C(=C\c2ccc3c(c2)OCO3)N2CCC1CC2`, the inhibition rises from -2.84% to 16.5%.

First: CN(C)CC1Oc2ccccc2OC1(O)c1ccccc1 (stereo not given)
Second: N[C@@H](Cc1c[nH]c2ccccc12)c1nnc(SCc2c(F)cccc2Cl)o1
The inhibition of the first is lower: -3.73% for the first, -1.34% for the second.

Going from `CC1=C2C(=O)C3C(CC=C4CC(OC5OC(O)C(O)C(O)C5CO)CCC43C)C2CCC12OC1CC(C)CNC1C2C` (stereo not given) to `COC(=O)COc1cc(C)cc2oc(=O)c3c(c12)CCCC3`, the inhibition falls from -0.71% to -1.17%.

Compared with `COc1ccc(-c2nn(CCC#N)cc2C(=O)Nc2ccc(C(C)=O)cc2)cc1`, `COc1ccc(NC(=O)c2cn(CCC#N)nc2-c2ccc([N+](=O)[O-])cc2)cc1` is higher in inhibition: -28.4% for the first, 6.35% for the second.

Reference: PubChem BioAssay AID588413 (Sanford-Burnham Center for Chemical Genomics, 2011)
